The values that follow come from PubChem BioAssay AID435003 (Sanford-Burnham Center for Chemical Genomics, 2010).

The whole screen tested about 330,000 compounds, of which about 1,700 (0.52%) were called active. What follows is part of a selection rich in actives, with near analogues and random picks from the rest. Values without a mark were called inactive. Cut-off read from the data, not from the text of the source: active = inhibition above about 50%; inactive = the rest.

The assay can be described thus: lowers stimulated NF-kB reporter luminescence – cell-based, uHTS, TCR NF-kB activation inhibitor project, primary screen (AID 435003). As to conditions: Jurkat, PMA/ionomycin-induced NF-kB luciferase reporter, at 4 µM, hits give high values.
Consider `COc1ccc(NC(=O)CN2C(=O)COc3ccc(S(=O)(=O)N4CCOCC4)cc32)c(OC)c1`, for which the inhibition (in general, the relative decrease from the control value, in per cent) is 0.923%.

Regarding `O=C(COC(=O)c1ccc([N+](=O)[O-])cc1Cl)NC(=O)c1ccccc1`, the inhibition is 3.88%.

Turning to `CCOc1[nH]n(-c2ccc(Cl)cc2)c(=O)c1C=Nc1ccc(O)cc1`, the inhibition was 56.7% (active).

`COc1cccc(Oc2ccc(N)cc2)c1`: the inhibition was 0.758%.

`Cc1ccc(S(=O)(=O)N2CCN(C(=O)Cc3sc(C)nc3-c3ccc(F)cc3)CC2)c(C)c1`: the inhibition was 0.534%.

`C=C(C)C(=O)O[C@H]1C/C(C)=C\C(=O)/C=C(\C)[C@H](O)[C@@H]2OC(=O)C(=C)[C@@H]21`: the inhibition is 76.7% (active).

Regarding `O=C(COC(=O)c1ccccc1O)NCc1ccco1`, the inhibition was -0.428%.

Take `CCCc1nnc(SCC(=O)Nc2ccc(C(=O)OCC)cc2)o1`: the inhibition is -1.45%.

Turning to `Cc1ccc(S(=O)(=O)Nc2ccc3ncccc3c2)cc1`, the inhibition was 16.8%.

As for `O=C(NCC#CCSc1nnc(-c2cccc3ccccc23)o1)c1cccs1`, the inhibition was 51.4% (active).

As for `COc1ccc(CCNC(=O)c2cnc(Cl)c(Cl)c2)cc1`, the inhibition is -35.5%.

`Cc1cc(=O)[nH]c(Nc2cccc(Br)c2)n1`: the inhibition is 12.3%.

As to `CC1(C)CN(c2ccc(-c3ccnc4ncnn34)cc2)C1=O`, the inhibition is -3.78%.

With `N#Cc1ccccc1S(=O)(=O)N1CCN(C(=O)c2cc(-c3ccccc3)nn2-c2ccccc2)CC1`, the inhibition was 2.19%.

Consider `COc1ccc(OC)c(CCNC(=O)CCn2ccc3cc(S(=O)(=O)N4CCCC4)ccc32)c1`, for which the inhibition is 4.04%.

With `O=[N+]([O-])c1ccc(N2CCNCC2)cc1NCc1cccnc1`, the inhibition is 1.76%.

As for `O=C(Nc1ccc(CSc2ccccc2)cc1)c1ccc(CN2CCOCC2)cc1`, the inhibition was 69% (active).

Consider `CC/C(=N\NC(=O)c1c(C)nc2ccccn12)c1ccc(Cl)cc1`, for which the inhibition was -10.6%.

Regarding `Cc1nnc(N/N=C/c2ccccn2)[nH]c1=O`, the inhibition was 58.1% (active).

For the compound `O=C(NC(C(=O)NCCN1CCOCC1)C12CC3CC(CC(C3)C1)C2)C1CCCCC1` (configuration not stated), the inhibition was -4.81%.

Turning to `O=C(/C=C/c1ccc([N+](=O)[O-])o1)NNC(=O)c1ccc(F)cc1`, the inhibition is 75.6% (active).

As for `Cc1cc(=O)oc2cc(OCC3CC(c4ccccc4Cl)=NO3)ccc12` (configuration not stated), the inhibition was 80.2% (active).

As to `COc1cccc(CN2CCNC(=O)C2CC(=O)N(C)CCc2ccccn2)c1` (configuration not stated), the inhibition is -0.459%.

For the compound `COc1cc([C@H](Cc2ccccc2)NC(C)=O)oc(=O)c1`, the inhibition is 8.38%.

Turning to `CCSC1=C(C#N)C(=O)n2c1cc1c2CCCC1`, the inhibition was 3.71%.

As to `COC(=O)c1ccccc1NC(=O)CN(Cc1ccccc1)S(C)(=O)=O`, the inhibition was 0.443%.

For the compound `Cc1ccc(-n2ncc3c2CC(C)(C)CC3NC(=O)Cc2c(C)noc2C)cc1` (configuration not stated), the inhibition was 50.6% (active).

As for `Cc1ccc(O)c(NC(=S)NC(=O)COc2ccc(Br)cc2)c1`, the inhibition is 14.2%.

Turning to `CC(=O)c1ccc(Oc2cc(C)nc(-n3nc(C)cc3C)n2)cc1`, the inhibition was 51.8% (active).

On to `CC(C)(C)c1ccc(Oc2ccc(N)cc2)cc1`, for which the inhibition was 84.9% (active).

For the compound `O=C(CSc1nnc(Nc2ccccc2F)s1)NC1CCCC1`, the inhibition was -19.9%.

Take `CC(=O)NC(=S)Nc1ccc(NC(=S)NC(=O)c2ccc([N+](=O)[O-])cc2)cc1`: the inhibition is 14.2%.

On to `CCN1CCN(c2ccc(NC(=O)c3cnccn3)cc2)CC1`, for which the inhibition is -79.3%.

As for `Cc1ccc(S(=O)(=O)NC(=O)Nc2nc(-c3ccc(F)c(F)c3)cs2)cc1`, the inhibition was -14.8%.

With `CC(=O)N1CSCC1C(=O)O` (configuration not stated), the inhibition is -5.84%.

Take `O=C(c1ccc(OC2CCN(C(=O)c3cccnc3)CC2)cc1)N1CCCCCC1`: the inhibition was -2.83%.

Regarding `COc1ccc(C)c(Cn2c(-c3nonc3N)nc3ccccc32)c1`, the inhibition was 65.7% (active).

Take `Cc1ccc(F)cc1S(=O)(=O)Nc1cccc(C(=O)N2CCCC(C(N)=O)C2)c1` (configuration not stated): the inhibition was 12.4%.

For the compound `O=C(Nc1cccc(S(=O)(=O)N2CCCC2)c1)c1cncc(Br)c1`, the inhibition was 1.27%.

Take `O=C(COC(=O)c1ccc(F)c(S(=O)(=O)N2CCOCC2)c1)NCc1ccc2c(c1)OCO2`: the inhibition was -6.67%.

Turning to `COc1ccc(NC(=O)N(C)C[C@H]2Oc3ccc(NC(=O)C4CC4)cc3C(=O)N([C@H](C)CO)C[C@@H]2C)cc1`, the inhibition was -11.5%.

In the case of `O=C(CCNC(=O)c1ccc(Br)cc1)Nc1cccc(S(=O)(=O)N2CCCCC2)c1`, the inhibition was 51.4% (active).

`CCOc1ccc(N/C=C/C(=O)c2cc(OC)c(OC)c(OC)c2)cc1`: the inhibition was 44.3%.

`COc1ccc(CNS(=O)(=O)c2cc(-c3cc(C)no3)ccc2C(C)C)cc1`: the inhibition is 50.9% (active).

Turning to `COCCCNC(=O)CCc1nc2cccnc2n1Cc1ccc(OC)cc1`, the inhibition was 1.81%.

In the case of `C/C(=C(\C#N)C(=O)NCCCN1CCOCC1)N(C)C`, the inhibition is -10.8%.

`COc1cc2c(cc1OC)CN(C(=O)c1cc(S(=O)(=O)N3CCCCC3)ccc1Cl)CC2`: the inhibition is 20.2%.

As to `CCOc1ccccc1-c1nc(CN2CCC(C(=O)N3CCOCC3)CC2)c(C)o1`, the inhibition was 1.89%.

`COc1ccc(NC(=O)C/C(C)=N/NC(=O)c2cnccn2)cc1Cl`: the inhibition was -12.8%.

For the compound `C/C(CC(O)(/C=N/O)c1ccccc1)=N\O` (configuration not stated), the inhibition is -6.87%.

Take `O=C(Nc1ccccc1C(=O)N1CCOCC1)c1ccc(CSc2ccccc2)cc1`: the inhibition was -0.886%.

Consider `O=C1c2ccccc2C(Nc2ccc3c(c2)OCCO3)N1Cc1ccco1` (configuration not stated), for which the inhibition is 4.45%.

On to `CC(=O)Nc1ccc(S(=O)(=O)NCC(=O)OCC(=O)c2ccc[nH]2)cc1`, for which the inhibition is 2.52%.

As for `COc1cc(CC(=O)Nc2nc(-c3ccc(F)c(F)c3)cs2)cc(OC)c1OC`, the inhibition was 49.7%.

For the compound `Cc1ccc(O)c(NC(=O)c2cc(-c3ccco3)on2)c1`, the inhibition was 96.2% (active).

For the compound `CC1Sc2ccc(S(=O)(=O)CCC(=O)NCc3ccccc3Cl)cc2NC1=O` (configuration not stated), the inhibition is 7.46%.

With `Cn1nccc1C(=O)NC1CCCc2c1cnn2-c1ccc(F)cc1F` (configuration not stated), the inhibition was 71% (active).

With `O=c1[nH]snc1-c1c(Cl)cccc1Cl`, the inhibition is 11.2%.

For `CCn1c(SCc2ccccc2)nc2cc(OC)c(OC)cc2c1=O`, the inhibition is -6.84%.

As to `CN(Cc1ccccc1)C(=O)CCNC(=O)Cn1cnc2ccccc2c1=O`, the inhibition was -2.32%.

Consider `COc1ccccc1N1CCN(S(=O)(=O)c2ccc(Cl)cc2)CC1`, for which the inhibition was -16.1%.

For `Clc1cccc(Cl)c1OCCOCCNCc1ccccc1`, the inhibition was 61.5% (active).

Regarding `Cc1c(/C=N/N2C(=O)C3C4C=CC(C4)C3C2=O)c2ccccc2n1C` (configuration not stated), the inhibition is -10.4%.

As for `CCCC(=O)Nc1nc2ccc(NC(=O)c3cccnc3)cc2s1`, the inhibition is 40.8%.

Turning to `CC1CCN(c2ccc(C(=O)NCc3ccc4c(c3)OCO4)cc2[N+](=O)[O-])CC1`, the inhibition was -1.58%.

For the compound `CC(C)(C)c1ccc(OC2=CS(=O)(=O)c3ccccc32)cc1`, the inhibition is -29.9%.

With `COc1ccc(CC(=O)NCc2nnc(SCC(=O)Nc3nccs3)n2C)cc1`, the inhibition is -0.699%.

As to `COc1ccccc1C1CCN(c2ccc([N+](=O)[O-])cn2)CC1`, the inhibition was 1.45%.

`COc1cc(OC)nc(N/N=C(\c2ccccc2)c2ccncc2)n1`: the inhibition was -5.67%.

As for `COc1cc(NS(=O)(=O)c2ccc3ccccc3c2)c2ncccc2c1`, the inhibition was 66% (active).

`CCOc1ccccc1CNS(=O)(=O)c1cc(-c2cc(C)no2)ccc1C`: the inhibition was 18%.

Consider `COc1ccccc1N1CCN(C(=O)c2cc(=O)c3cc(C)cc(C)c3o2)CC1`, for which the inhibition was 64.2% (active).

Take `CC(=O)Nc1nonc1-c1nc2ccccc2n1Cc1ccccn1`: the inhibition was -4.81%.

Take `Cc1cc(C(=O)N/N=C/c2ccccn2)c2ccccc2n1`: the inhibition is 3.68%.

Turning to `Cn1ccc(=Nc2ccc(NC(=O)c3ccc(N=c4ccn(C)c5ccc([N+](=O)[O-])cc45)cc3)cc2)cc1`, the inhibition was 51.3% (active).

Consider `CCOc1ccc(C(=O)Nc2ccc(CN3CCOCC3)cc2)cc1Cl`, for which the inhibition is -22.2%.

In the case of `Nc1c(-c2ccc(F)cc2)cnn1C1CCS(=O)(=O)C1` (configuration not stated), the inhibition is -7.3%.

Consider `O=C(Nc1ccc(Cl)cc1)C1c2cccc[n+]2CC(=O)N1Cc1ccc2c(c1)OCO2` (configuration not stated), for which the inhibition was -3.1%.

Regarding `COc1ccc(C(=O)NCC(=O)N/N=C/c2ccc([N+](=O)[O-])o2)cc1OC`, the inhibition was 8.93%.

For `COc1ccc(Cc2cc(-c3ccc(F)cc3)n[nH]c2=O)cc1`, the inhibition was -2.24%.

In the case of `CCOC(=O)[C@H]1[C@H]2COc3ccc(OC)cc3[C@@H]2N2C(=O)c3ccc(F)cc3NC(=O)[C@@]12C`, the inhibition is -10.9%.

As to `COc1ccc(N(CC(=O)Nc2cc(OC)cc(OC)c2)S(=O)(=O)c2c(C)n[nH]c2C)cc1`, the inhibition was -11.8%.

Regarding `COc1ccccc1NS(=O)(=O)c1ccc(C(=O)N2CCN(c3ccccc3O)CC2)cc1`, the inhibition is -3.42%.

As to `COc1cccc(-n2c(=S)[nH]c3c(oc4ccccc43)c2=O)c1`, the inhibition was -22.5%.

In the case of `COc1ccc(S(=O)(=O)Nc2ccc3c(c2)OCO3)cc1Cl`, the inhibition is -1.75%.

On to `Cc1c(NC(=O)Nc2ccccc2Cl)sc(=S)n1C`, for which the inhibition was 10.9%.

In the case of `C/C(=N\NC(=O)c1ccoc1C)c1ccccc1O`, the inhibition was -29.9%.
